ALR H2O2 inh = inhibitors of human ALR sulfhydryl oxidase, primary screen, biochemical, H2O2 detection, HRP-luminol luminescence, single point | purified ALR, DTT oxidation | FAD-linked sulfhydryl oxidase ALR (Homo sapiens), P55789 | inhibition, % (test concentration not listed) | actives 3.8% (n = 290,000);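 active = mean replicate inhibition above about 79%, with every replicate also reaching it, limit read from the data; inconclusive = only one of the two criteria met; inactive = mean below limit and not every replicate reaching it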
Target sequence (P55789 whole entry, looked up): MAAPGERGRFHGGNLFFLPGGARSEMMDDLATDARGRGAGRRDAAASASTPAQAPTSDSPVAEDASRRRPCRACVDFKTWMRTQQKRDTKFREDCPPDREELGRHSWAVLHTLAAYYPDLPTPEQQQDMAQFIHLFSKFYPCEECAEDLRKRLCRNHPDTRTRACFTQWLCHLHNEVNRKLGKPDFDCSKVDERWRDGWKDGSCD
HIF activator = HIF pathway transcriptional activators, primary screen, cell-based, U2OS HRE-luciferase, luminescence. actives 0.32% (n = 300,000). U2OS HRE-luciferase reporter; normalized: DMSO 0%, desferrioxamine 100%. activation, % at 7.5 µM (by protocol);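 active = mean activation of at least 10% of the iron chelator positive control signal, with at least half of replicates also reaching 10%; inconclusive = mean and replicate majority disagree about reaching 10%; inactive = mean and most replicates under 10%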
SUMO Mot1 rescue = yeast Mot1-301 growth rescue at high temperature, primary screen, SUMOylation pathway inhibitor project, S. cerevisiae, ATP luminescence, 38.5C; actives 1% (n = 320,000); S. cerevisiae Mot1-301 growth rescue; percent above DMSO median, 100 means doubled; growth rescue, % at 18.8 µM;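 active = every valid replicate shows activation above 250% relative to neutral control wells; inactive = the rest, any valid replicate at or below 250%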;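 also: OY570 slx delta 5 strain wells were the positive control but not used for scaling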
PfM18AAP inh = PfM18AAP inhibitors, malaria aminopeptidase, primary screen, biochemical, QFRET, recombinant enzyme. M18 aspartyl aminopeptidase (Plasmodium falciparum 3D7). H-Glu-NHMec fluorogenic cleavage. inhibition, % at 7.35 µM. actives 1.2% (n = 290,000);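 active = inhibition above the campaign mean inhibition over all tested compounds plus 3 SD, cut at about 28% in these data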;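 also: 0% = plate median of test compound wells and 100% = 2 mM ZnCl2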
The depositor's hits bear a star; i = inactive; ? = inconclusive; . = no result shown. This is a sample that favours compounds with a hit; in the whole collection about 5.3% have one here.

SMILES	ALR H2O2 inh	HIF activator	SUMO Mot1 rescue	PfM18AAP inh
CCC(Sc1nc2ccc(N)cc2s1)C(=O)Nc1nccs1 (configuration not stated)	99*	0	31	16
CCCn1nc(NS(=O)(=O)c2cccc3nonc23)c2cc3ccccc3nc21	99*	0	-4	0
COc1ccc(N(CC(=O)NCc2ccc(F)cc2)C(=O)Cn2nnc(-c3ccc(C)o3)n2)cc1OC	4	0	19	1
Cc1noc(C)c1CSc1nc2ccccc2n1CCc1ccccc1	95*	0	-1	2
CCOC(=O)C1=C(C)NC(C)=C(C(=O)OCC)C1C(=O)O	5	0	-8	-1
Cc1ccc(C(=O)Nn2c(C)nc3ccccc3c2=O)cc1C	0	0	-11	3
Cc1cc(C)c(C)c(S(=O)(=O)NCC(=O)Nc2ccc(F)cc2)c1C	-2	0	90	-9
CCc1cccc(NC(=O)c2cccc3c2C(=O)N(CC2CCCO2)C3)c1 (configuration not stated)	4	0	38	-2
CCOc1ccc(NC(=O)CC2S/C(=N/N=C3CCCCCC3)NC2=O)cc1 (configuration not stated)	-3	0	-19	9
Cc1[nH]n(C(N)=S)c(=O)c1N=Nc1cc(-c2ccc(Br)cc2)[nH]n1	99*	1	-18	-7
Cc1ccc(N2C(=O)c3ccccc3C2C(=O)c2ccc(O)cc2O)cc1 (configuration not stated)	-58	0	-3	30*
CC(=O)OC1CC(C)(C)N(OC(=O)c2ccc(N)cc2)C(C)(C)C1	98*	0	8	0
CCN(CC)c1ccc(NS(=O)(=O)c2cn(C)c(=O)n(C)c2=O)c(C)c1	99*	0	6	-11
CCN1CCCC1CNC(=O)CCc1nnc(CCC2CCCCC2)o1 (configuration not stated)	100*	1	-17	0
Cc1cc(S(=O)(=O)Nc2cc(C)c(O)c(C)c2)c(C)s1	77*	-1	71	-2
O=C(CSc1nc2[nH]c(=O)cc(O)c2s1)Nc1ccc(Br)cc1	82*	.	-11	.
COc1ccc(S(=O)(=O)N/N=C(/C)c2ccncc2)c(OC)c1	81*	0	1	5
CC1CCCCC1NC(=O)CN1c2cccc3cccc(c23)S1(=O)=O (configuration not stated)	-35	.	0	.
CSc1cccc(-n2cc(-c3ccc4c(c3)OCO4)[nH]c2=O)c1	-14	3	10	29*
CCCCCCCNc1cccc(C)c1	-6	0	150	-2
Cc1ccc(NC2CCCN(C(=O)c3cnsn3)C2)cc1C (configuration not stated)	99*	0	4	7
CCc1ccccc1N1C(=O)CC(N2CCc3ccccc32)C1=O (configuration not stated)	99*	0	8	1
C=CCc1c(C)nc2c(C)cccc2c1SC(=N)N	100*	0	-3	-1
Cc1ccc(CN2CC34C=CC(O3)C(C(=O)NCc3ccco3)C4C2=O)cc1 (configuration not stated)	39	0	-15	0
COc1ccc(C(=O)/C=C/Nc2ccc(S(N)(=O)=O)cc2)cc1OC	-2	.	17	-1
SMILES	ALR H2O2 inh	HIF activator	SUMO Mot1 rescue	PfM18AAP inh
CCCCn1nnnc1SCC(=O)c1cc(Cl)ccc1OC	32	1	448	5
O=C(CCn1c(=O)oc2ccccc21)NC1=NCCS1	-2	0	342*	2
O=C(CC(C(=O)O)c1ccccc1)Nc1cccc2ccccc12 (configuration not stated)	-14	0	-5	-1
COc1ccc(OC)c(S(=O)(=O)N2CCC(C(=O)NC3CCCC3)CC2)c1	2	2	4	0
O=S(Cc1ccc(Cl)cc1)c1ncc(CO)n1Cc1ccccc1 (configuration not stated)	-13	0	-3	-2
COc1cccc(CNc2cccc3cccnc23)c1O	-13	0	110	31*
CCN1CCN(CCCNC(=O)c2ccc3c(c2)N(Cc2ccc(C)cc2)CCS3)CC1	99*	0	-14	2
COc1ccc(C(=O)N(C)Cc2ccc(C)o2)cc1OC1CCN(C(C)C)CC1	7	0	1	-6
COc1cc(/C=N/NS(=O)(=O)c2ccc(C)cc2)ccc1OCc1cccc(C(=O)O)c1	19	-3	733*	1
Cn1c(=O)[nH]c(=O)c2c1nc(Br)n2C/C=N/NC(=O)c1ccccc1	-3	2	-8	4
O=C(OCc1cc([N+](=O)[O-])cc2c1OCOC2)c1ccc2ccccc2n1	1	0	292*	3
O=C(O)COc1ccc(-c2nc(-c3ccccc3)c(-c3ccccc3)[nH]2)cc1	99*	0	-14	12
Cc1sc(NC(=O)c2ccco2)c(C(=O)c2ccc(Cl)cc2)c1C	97*	0	-18	1
Cc1ccc(C(=O)NC2CCCc3ccccc32)cc1[N+](=O)[O-] (configuration not stated)	2	0	22	-6
O=C(/C=C/c1cccc([N+](=O)[O-])c1)NCCSCc1ccccc1Cl	-2	0	5	1
CN(C)CCn1c2c(c(SCC(=O)Nc3cccc(C(F)(F)F)c3)nc1=O)CCCC2	98*	0	-4	.
Cc1cccc(-c2c3c(=O)n(C)c(=O)n(C)c3cn2-c2ccc(O)cc2)c1	95*	0	1	-2
O=C(NNC(=O)c1ccc(O)cc1O)c1ccc(-c2ccccc2)cc1	1	3	12	18
Cc1ccc(S(=O)(=O)NCC(=O)NCC2CCCCC2)cc1C	97*	0	0	6
O=C(NC1CCCC1)c1ccc2c(c1)N(Cc1ccccc1)CCS2	17	3	2	10
CN(C)c1ccc(C(=O)NC2(N3CCC3=O)CCCC2)cc1	100*	0	-8	-8
COc1cc2c(cc1OC)C(c1cc(Br)ccc1F)N(C(=O)CCl)CC2 (configuration not stated)	8	-18	-11	5
O=C(NC1CCOCC1)C1CCC(=O)N(Cc2ccc(Cl)cc2)C1 (configuration not stated)	-5	0	358	-5
Nc1nonc1C(=O)NCCNS(=O)(=O)c1ccc(Br)cc1	-3	0	3	0
COc1cccc(-c2nc(CS(=O)(=O)CC(=O)N3CCc4ccccc43)c(C)o2)c1	-35	0	-2	-3
SMILES	ALR H2O2 inh	HIF activator	SUMO Mot1 rescue	PfM18AAP inh
CCOc1ccc(S(=O)(=O)NCC(=O)NC2CCCCC2)cc1	91*	.	-13	.
COc1cc(C2OCC3C(c4ccc(OC5OC(CO)C(O)C(O)C5O)c(OC)c4)OCC23)ccc1O (configuration not stated)	95*	0	66	41*
CC(=O)Nc1ccc(NC(=O)COC(=O)Cc2c[nH]c3ccccc23)cc1	83*	0	9	2
CN(C(=O)CSc1nc2ccccc2o1)C1CCS(=O)(=O)C1 (configuration not stated)	.	.	3	.
O=C(NNC(=S)NC(=O)c1cccnc1)c1ccccc1	15	-1	-13	19
Cc1nc(-c2ccccc2)sc1C1(C)CC(c2ccc(OC(F)(F)F)cc2)=NO1 (configuration not stated)	.	.	281	.
O=C1CC(=O)N(c2ccccc2)N1c1ccccc1	97*	0	-5	1
COP1(=O)C=C[C@H](N(Cc2ccccc2)S(=O)(=O)c2ccccc2[N+](=O)[O-])[C@@H](C)O1 (some centres not stated)	-2	0	-2	.
Cc1cccc(NC(=O)C2CCCN2C(=O)OCc2ccccc2)c1 (configuration not stated)	8	.	116	.
Cc1csc(=Nc2cccnc2)n1Cc1ccco1	34	0	3	-2
CCC1Oc2ccccc2N(CC(=O)Nc2ccccc2OC)C1=O (configuration not stated)	-11	225*	0	2
O=C(CN1CCOc2ccccc21)NC1CCN(Cc2ccccc2)CC1	87*	0	94	5

Compound activity: PubChem, several laboratories
